Among the data in PubChem BioAssay AID694 (Emory University Molecular Libraries Screening Center, 2007) are inhibition values, retold here.

Each structure is given as a SMILES string. The campaign covered roughly 1,300 compounds. About 25 (2%) were called active. How the calls were made is not given here. Shown is part of a subset that was picked to be rich in actives.

This experiment concerns the target Estrogen receptor (Homo sapiens) (UniProt P03372). Briefly: ERα coactivator peptide binding inhibitors, primary screen, biochemical, LOPAC library, TR-FRET (AID 694).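 Further: receptor was agonist-bound with estradiol present during the assay.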 Conditions: TR-FRET ERalpha-coactivator peptide binding, stronger effect = higher value.

Estrogen receptor (Homo sapiens), sequence (P03372 whole entry, looked up): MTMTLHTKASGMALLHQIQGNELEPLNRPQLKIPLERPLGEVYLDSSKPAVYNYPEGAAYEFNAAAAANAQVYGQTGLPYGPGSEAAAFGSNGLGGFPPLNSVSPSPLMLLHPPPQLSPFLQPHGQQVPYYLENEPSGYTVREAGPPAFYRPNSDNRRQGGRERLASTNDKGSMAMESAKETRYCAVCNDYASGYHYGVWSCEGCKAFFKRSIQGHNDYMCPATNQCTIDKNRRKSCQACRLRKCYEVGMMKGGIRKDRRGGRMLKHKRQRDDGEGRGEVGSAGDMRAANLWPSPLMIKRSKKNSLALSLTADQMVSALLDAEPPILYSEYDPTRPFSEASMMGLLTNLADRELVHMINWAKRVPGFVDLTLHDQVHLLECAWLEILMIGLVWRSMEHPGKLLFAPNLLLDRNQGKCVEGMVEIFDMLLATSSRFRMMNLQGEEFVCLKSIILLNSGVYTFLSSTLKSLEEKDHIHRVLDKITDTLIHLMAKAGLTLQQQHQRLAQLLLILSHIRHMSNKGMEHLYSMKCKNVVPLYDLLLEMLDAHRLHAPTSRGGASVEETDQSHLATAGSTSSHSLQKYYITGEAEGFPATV

By inhibition is commonly meant the relative decrease from the control value, in per cent. As to `CCCCCN(CCCCC)C(=O)C(CCC(=O)O)NC(=O)c1ccc(Cl)c(Cl)c1` (stereo unspecified), the inhibition was 0.49% (inactive) (at 45 µM) and 8.19% (inhibition, at 15 µM).
On to `CCCCCCCCCCCCC/C=C/C(O)C(N)CO` (stereo unspecified), for which the inhibition reads like this: (at 45 µM) 17.6% (inactive); (inhibition, at 15 µM) -17.3%.
As to `COc1ccccc1N1CCN(CCCNc2cc(=O)n(C)c(=O)n2C)CC1`, the inhibition by setting is: (at 45 µM) 4.48% (inactive); (inhibition, at 15 µM) 2.87%.
Consider `O=c1[nH]c2cc(C(F)(F)F)ccc2n1-c1cc(C(F)(F)F)ccc1O`, for which the inhibition by setting is: (at 45 µM) 2.02% (inactive); (inhibition, at 15 µM) 1.4%.
The like results for `COc1ccccc1N1CCN(CCN(C(=O)c2ccc(F)cc2)c2ccccn2)CC1` were, in that order, -4.33% (inactive) and 1.39%.
For the molecule `COc1ccc2c(c1)c(CC(=O)N1CCOCC1)c(C)n2C(=O)c1ccc(Cl)cc1`, the inhibition (at 45 µM) was 2.58% (inactive) and the inhibition (inhibition, at 15 µM) turned out to be 0.53%.
With `S=C(S)OC1CC2CC1C1CCCC21` (stereo unspecified), the inhibition by setting is: (at 45 µM) -5.42% (inactive); (inhibition, at 15 µM) 6.45%.
As to `CC(=O)N[C@@H](CS)C(=O)O`, the inhibition is, setting by setting: (at 45 µM) -7.68% (inactive); (inhibition, at 15 µM) -8.08%.
As to `Oc1ccc(O)cc1`, the inhibition by setting is: (at 45 µM) 0.27% (inactive); (inhibition, at 15 µM) -2.06%.
As to `OC(CN1CCN(c2cccc(Cl)c2)CC1)C(c1ccccc1)c1ccccc1` (stereo unspecified), the inhibition reads like this: (at 45 µM) 3.01% (inactive); (inhibition, at 15 µM) 4.55%.
The corresponding values for `CN(C)CCCO[C@@H]1[C@H]2OC(C)(C)O[C@H]2O[C@@H]1C(O)CO` (stereo partly specified) are 6.83% (inactive) and -5.23%.
On to `CN[C@H](CC(=O)O)C(=O)O`, for which the inhibition (at 45 µM) was -0.69% (inactive) and the inhibition (inhibition, at 15 µM) was -0.99%.
As to `Cn1c(=O)c2c(nc(/C=C/c3cccc(Cl)c3)n2C)n(C)c1=O`, the inhibition is, setting by setting: (at 45 µM) 0.97% (inactive); (inhibition, at 15 µM) -2.61%.
For `CN1CCN(c2nc3cc(C(F)(F)F)ccc3n3cccc23)CC1`, the inhibition runs as follows: (at 45 µM) -8.98% (inactive); (inhibition, at 15 µM) -4.03%.
For the molecule `Nc1nc2c(ncn2COC(CO)CO)c(=O)[nH]1`, the inhibition is -3.37% (inactive) (at 45 µM) and -1.7% (inhibition, at 15 µM).
For the molecule `CC[N+](CC)(CC)CC(=O)Nc1c(C)cccc1C`, the inhibition (at 45 µM) was -2.22% (inactive) and the inhibition (inhibition, at 15 µM) was determined as 1.79%.
With `CC[N+](C)(C)Cc1ccccc1Br`, the inhibition by setting is: (at 45 µM) -6.37% (inactive); (inhibition, at 15 µM) -2.6%.
`Brc1ccc([C@H]2CN3CCSC3=N2)cc1`: the inhibition is, setting by setting: (at 45 µM) -14.5% (inactive); (inhibition, at 15 µM) -5.52%.
As for `COc1cc2c(CCNC(C)=O)c[nH]c2cc1O`, the inhibition was -5.77% (inactive) (at 45 µM) and -3% (inhibition, at 15 µM).
For the molecule `NC(N)=NCCC[C@H](N)C(=O)O`, the inhibition runs as follows: (at 45 µM) -2.21% (inactive); (inhibition, at 15 µM) -4%.
The corresponding values for `NC(=S)NCCCC(N)C(=O)O` (stereo unspecified) are -4.72% (inactive) and 3.62%.
Turning to `NCCCCNS(=O)(=O)c1cccc2c(Cl)cccc12`, the inhibition was -24.3% (inactive) (at 45 µM) and 2.07% (inhibition, at 15 µM).
As to `C[C@@H](CN1CCC(Cc2ccccc2)CC1)[C@@H](O)c1ccc(O)cc1`, the inhibition (at 45 µM) was -2% (inactive) and the inhibition (inhibition, at 15 µM) amounted to 1.32%.
The like results for `CN1CCc2c(cc(O)c(O)c2Cl)C(c2cccc(Cl)c2)C1` (stereo unspecified) were, in that order, 7.51% (inactive) and 4.56%.
With `CC(C)C[C@H](NC(=O)[C@H](O)[C@H](N)Cc1ccccc1)C(=O)O`, the inhibition was -1.92% (inactive) (at 45 µM) and -0.07% (inhibition, at 15 µM).
`Nc1ccc(N2C(=O)c3ccccc3C2=O)c(Cl)c1`: the inhibition (at 45 µM) is -4.66% (inactive) and the inhibition (inhibition, at 15 µM) was -3.36%.
On to `CC(C)C[C@H](NC(=O)[C@@H](O)[C@H](N)Cc1ccccc1)C(=O)O`, for which the inhibition is, setting by setting: (at 45 µM) -3.72% (inactive); (inhibition, at 15 µM) 0.08%.
For the molecule `N#C/C(=C\c1ccc(O)c(O)c1)C(=O)NCCCNC(=O)/C(C#N)=C/c1ccc(O)c(O)c1`, the inhibition runs as follows: (at 45 µM) 51.7% (inactive); (inhibition, at 15 µM) 37.2%.
Take `CC(=O)NCCc1c[nH]c2ccc(O)cc12`: the inhibition runs as follows: (at 45 µM) -5.1% (inactive); (inhibition, at 15 µM) 4.29%.
As for `Cc1ccccc1CNc1ncnc2c1ncn2C1OC(CO)C(O)C1O` (stereo unspecified), the inhibition (at 45 µM) was -2.05% (inactive) and the inhibition (inhibition, at 15 µM) is -1.9%.
Take `CCCCOC(=O)NS(=O)(=O)c1sc(CC(C)C)cc1-c1ccc(Cn2c(CC)nc3c(C)cc(C)nc32)cc1`: the inhibition by setting is: (at 45 µM) 8.38% (inactive); (inhibition, at 15 µM) 2.57%.
With `O=C(O)CCC(NC(=O)c1ccccc1C(=O)O)C(=O)O` (stereo unspecified), the inhibition runs as follows: (at 45 µM) -0.22% (inactive); (inhibition, at 15 µM) 0.4%.
The like results for `N#CC(Cc1ccc(O)c(O)c1)C(=O)N1CCc2ccccc21` (stereo unspecified) were, in that order, 4.21% (inactive) and -5.26%.
Consider `CCCCCCCCCCC/C=C\C(C)(C)/C=C\CCCC(=O)O`, for which the inhibition was 33.3% (inactive) (at 45 µM) and 17.4% (inhibition, at 15 µM).
Regarding `CC(=O)[C@H]1CCC2C3CC=C4C[C@@H](OS(=O)(=O)O)CC[C@]4(C)C3CC[C@@]21C` (stereo partly specified), the inhibition by setting is: (at 45 µM) 0.32% (inactive); (inhibition, at 15 µM) 0.94%.
Consider `CCCc1c(OCCCOc2ccc(OCC(=O)O)cc2)ccc(C(C)=O)c1O`, for which the inhibition reads like this: (at 45 µM) -1.06% (inactive); (inhibition, at 15 µM) 5.6%.
Take `O=C(/C=C/c1ccc(O)cc1)c1ccc(O)cc1O`: the inhibition was 10.8% (inactive) (at 45 µM) and -3.98% (inhibition, at 15 µM).
In the case of `NS(=O)(=O)c1cc2c(cc1Cl)NC=NS2(=O)=O`, the inhibition runs as follows: (at 45 µM) -2.72% (inactive); (inhibition, at 15 µM) 1.82%.
For the molecule `CC(C)C[C@H](N)CSSC[C@@H](N)CC(C)C`, the inhibition is, setting by setting: (at 45 µM) 0.5% (inactive); (inhibition, at 15 µM) -0.82%.
As for `Cn1cc(C(F)(F)F)nc1-c1ccc(OCC(O)CNCCOc2ccc(O)c(C(N)=O)c2)cc1` (stereo unspecified), the inhibition was -4.07% (inactive) (at 45 µM) and -6.05% (inhibition, at 15 µM).
As for `CC(C)(Sc1ccc(CCN(CCCCC2CCCCC2)C(=O)NC2CCCCC2)cc1)C(=O)O`, the inhibition reads like this: (at 45 µM) 43.1% (inactive); (inhibition, at 15 µM) 8.46%.
For the molecule `O=c1c(O)c(-c2cc(O)c(O)c(O)c2)oc2cc(O)cc(O)c12`, the inhibition is 84% [fluorescence artefact?] (active) (at 45 µM) and 62.7% (inhibition, at 15 µM).
Turning to `CC(CCc1ccc(O)cc1)NCCc1ccc(O)c(O)c1` (stereo unspecified), the inhibition runs as follows: (at 45 µM) -5.5% (inactive); (inhibition, at 15 µM) 1.1%.
